Data taken from PubChem BioAssay (EPA / NIEHS).
Several values for one entry are separate records, joined by “and”; a condition that tells them apart may be missing. Equal values may be shown once. Results filed as inconclusive are left out. A structure can be active in one record and inactive in another. Activity calls are given as the source filed them. How the source made its calls: active means hit-call score of the fitted dose curve at least 0.9, where 1 is the maximum; inconclusive means response in the unintended direction; inactive means score below 0.9.

Assays:
[1] = molecular target: human Serotonin, 5-Hydroxytryptamine Receptor 5A (5HT5A), HTR5A (gene 3361) (UniProt P47898); test: NVS_GPCR_h5HT5A: NovaScreen (NVS) G Protein-Coupled Receptor Assay for human Serotonin, 5-Hydroxytryptamine Receptor 5A (5HT5A) (AID 2283251)
Method in brief: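 Cell-free radioligand displacement binding on HEK293-derived membrane protein, 1 h incubation, filter-based scintillation counting. Primary screen in duplicate at 25 uM, actives followed in concentration series; loss of signal fitted versus DMSO.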

[2] = molecular target: human Serotonin, 5-Hydroxytryptamine Receptor 6 (5HT6), HTR6 (gene 3362) (UniProt P50406); test: NVS_GPCR_h5HT6: NovaScreen (NVS) G Protein-Coupled Receptor Assay for human Serotonin, 5-Hydroxytryptamine Receptor 6 (5HT6) (AID 2283253)
Method in brief: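 Radioligand binding to 5HT6 in HEK293-derived membranes, cell-free, 1 h after dosing; bound ligand measured by filter-based scintillation counting. Primary screen in duplicate at 25 uM; actives retested in concentration series.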

[3] = molecular target: rat Acetylcholinesterase (AChE), Ache (gene 83817) (UniProt P37136); test: NVS_ENZ_rAChE: NovaScreen (NVS) Enzymatic Assay for rat Acetylcholinesterase (AChE) (AID 2283233)
Method in brief: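 Rat brain membrane acetylcholinesterase activity measured colorimetrically 0.33 h after compound addition, loss of signal relative to DMSO. Primary screen in duplicate at 25 uM; actives re-run as concentration-response with 50 uM top concentration.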

[4] = molecular target: rat Monoamine Oxidase, MAO-B, Central (MAOBC), Maob (gene 25750) (UniProt P19643); test: NVS_ENZ_rMAOBC: NovaScreen (NVS) Enzymatic Assay for rat Monoamine Oxidase, MAO-B, Central (MAOBC) (AID 2283238)
Method in brief: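 MAO-B activity in rat brain tissue preparation, cell-free, measured radiometrically by scintillation counting 1.17 h after dosing. Screened in duplicate at 25 uM; actives then in concentration-response up to 50 uM. Loss of signal versus DMSO scored.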

[5] = system: guinea pig Leukotriene B4 Receptor (LTB4), gene 100379538; test: NVS_GPCR_gLTB4: NovaScreen (NVS) G Protein-Coupled Receptor Assay for guinea pig Leukotriene B4 Receptor (LTB4) (AID 2283247)
Method in brief: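 Radioligand displacement on guinea pig spleen membranes, filter-based scintillation counting 2 h after dosing. Primary duplicate single point at 25 uM; hits over threshold (e.g. 30% inhibition) run in concentration-response up to 50 uM, DMSO baseline.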

[6] = system: rat Monoamine Oxidase, MAO-A, Peripheral (MAOAP), gene 29253; test: NVS_ENZ_rMAOAP: NovaScreen (NVS) Enzymatic Assay for rat Monoamine Oxidase, MAO-A, Peripheral (MAOAP) (AID 2283237)
Method in brief: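 Rat liver mitochondrial membranes served as the MAO-A source, with enzyme activity measured by radiometric scintillation counting 1.17 hours after dosing. Loss of signal was fitted against DMSO; primary screen used 25 uM in duplicate, follow-up used concentration series.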

[7] = system: rat Monoamine Oxidase, MAO-A, Central (MAOAC), gene 29253; test: NVS_ENZ_rMAOAC: NovaScreen (NVS) Enzymatic Assay for rat Monoamine Oxidase, MAO-A, Central (MAOAC) (AID 2283243);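 further: potency refers to inhibition seen as signal drop below DMSO baseline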
Method in brief: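 Rat brain tissue extract served as the cell-free enzyme source; activity was measured by radiometric scintillation counting 1.5 hours after compound addition. Loss of signal relative to DMSO baseline indicated inhibition; primary screen at 25 uM in duplicate.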

[8] = molecular target: rat Constitutive Nitric Oxide Synthase (CNOS), Nos1 (gene 24598) (UniProt P29476); test: NVS_ENZ_rCNOS: NovaScreen (NVS) Enzymatic Assay for rat Constitutive Nitric Oxide Synthase (CNOS) (AID 2283236)
Method in brief: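 Enzyme activity in rat brain membrane preparation, read 1 h after dosing by filter-based radiometric scintillation counting. Primary screen in duplicate at 25 uM; actives (e.g., ≥30% inhibition) then run in concentration-response up to 50 uM.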

[9] = molecular target: sheep Cyclooxygenase-1 (Cox1), PTGS1 (gene 443551) (UniProt P05979); test: NVS_ENZ_oCOX1: NovaScreen (NVS) Enzymatic Assay for sheep Cyclooxygenase-1 (Cox1) (AID 2283239);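 further: actives reduce cyclooxygenase activity so potencies are for inhibitors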
Method in brief: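 COX1 from ovine seminal vesicles, activity read colorimetrically about 0.66 h after dosing. Primary screen in duplicate at 25 uM; actives retested in concentration series; loss of signal fitted versus DMSO.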

[10] = molecular target: rat Monoamine Oxidase, MAO-B, Peripheral (MAOBP), Maob (gene 25750) (UniProt P19643); test: NVS_ENZ_rMAOBP: NovaScreen (NVS) Enzymatic Assay for rat Monoamine Oxidase, MAO-B, Peripheral (MAOBP) (AID 2283242)
Method: NVS_ENZ_rMAOBP is a biochemical, single-readout assay that uses extracted gene-proteins from Rat brain in a tissue-based cell-free assay. Measurements were taken 1.17 hours after chemical dosing in a 96-well plate.NVS_ENZ_rMAOBP is one of one assay component(s) measured or calculated from the NVS_ENZ_rMAOBP assay. It is designed to make measurements of enzyme activity, a form of enzyme reporter, as detected with scintillation counting signals by Lysate-based radiodetection technology.Data from the assay component NVS_ENZ_rMAOBP was analyzed into 1 assay endpoint. This assay endpoint, NVS_ENZ_rMAOBP, was analyzed in the positive analysis fitting direction relative to DMSO as the negative control and baseline of activity. Using a type of enzyme reporter, loss-of-signal activity can be used to understand changes in the enzymatic activity as they relate to the gene Maob. Furthermore, this assay endpoint can be referred to as a primary readout, because this assay has produced multiple assay endpoints where this one serves a enzymatic activity function. To generalize the intended target to other relatable targets, this assay endpoint is annotated to the oxidoreductase intended target family, where the subfamily is monoamine oxidase.
Binding assays used specific radioligands (tritiated, iodinated) with non-radioactive competitive displacement ligands in agonist or antagonist protocols (as indicated) and various reference compounds and inhibitors to titrate specific binding to receptors and transporters. Most enzyme assays (CYPs, kinases, phosphatases, proteases, HDACs) used recombinant protein and specific substrates (fluorescence mostly, some colorimetric and radioactive) and inhibitors, followed by a biochemical separation of substrate and product. All assays for the biochemical HTS were initially run in duplicate at a single concentration (10 uM for CYP450 assays and 25 uM for all others). […]

[11] = molecular target: guinea pig Leukotriene D4 Receptor (LTD4), CYSLTR1 (gene 100135514) (UniProt Q2NNR5); test: NVS_GPCR_gLTD4: NovaScreen (NVS) G Protein-Coupled Receptor Assay for guinea pig Leukotriene D4 Receptor (LTD4) (AID 2283248)
Method in brief: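 Radioligand displacement on guinea pig lung membranes, 1 h incubation, filtration and scintillation counting; DMSO as negative control. Duplicate 25 uM primary screen, then singleton concentration-response up to 50 uM.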

[12] = molecular target: human Adenosine A1 Receptor (AdoRA1), ADORA1 (gene 134) (UniProt P30542); test: NVS_GPCR_hAdoRA1: NovaScreen (NVS) G Protein-Coupled Receptor Assay for human Adenosine A1 Receptor (AdoRA1) (AID 2283254)
Method in brief: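 Radioligand binding was run on human cortical membranes, cell-free, with filter-based scintillation counting 1 h after dosing. The primary screen was duplicate at 25 uM, followed by concentration series. Signal loss versus DMSO was fitted positive-direction.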

[13] = molecular target: human Serotonin, 5-Hydroxytryptamine Receptor 7 (5HT7), HTR7 (gene 3363) (UniProt P34969); test: NVS_GPCR_h5HT7: NovaScreen (NVS) G Protein-Coupled Receptor Assay for human Serotonin, 5-Hydroxytryptamine Receptor 7 (5HT7) (AID 2283255);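 further: hits reduce specific radioligand binding relative to DMSO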
Method in brief: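 Radioligand displacement on membranes from CHO cells expressing human 5HT7, 1 h incubation, filter-based scintillation counting. Primary screen used a single 25 uM concentration in duplicate; actives were followed up in concentration series.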

[14] = system: guinea pig Muscarinic, Peripheral (Mperiperal) Receptor, Non-selective Binding, gene 100379235; test: NVS_GPCR_gMPeripheral_NonSelective: NovaScreen (NVS) G Protein-Coupled Receptor Assay for guinea pig Muscarinic, Peripheral (Mperiperal) Receptor, Non-selective Binding (AID 2283250)
Method in brief: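 Guinea pig bladder membranes, radioligand binding read 1 h after dosing by filter scintillation counting; loss of signal vs DMSO. Primary duplicate screen at 25 uM, then concentration-response up to 50 uM.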

[15] = system: bovine Angiotensin II Receptor Type 2 (AT2), gene 407157; test: NVS_GPCR_bAT2: NovaScreen (NVS) G Protein-Coupled Receptor Assay for bovine Angiotensin II Receptor Type 2 (AT2) (AID 2283240)
Method in brief: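 Radioligand displacement on bovine cerebellar membranes, 1 hour incubation, filter-based scintillation counting; loss of signal vs DMSO. Duplicate single-point screen at 25 uM, then concentration-response to 50 uM maximum.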

[16] = NVS_GPCR_bNPY_NonSelective: NovaScreen (NVS) G Protein-Coupled Receptor Assay for bovine Neuropeptide Y (NPY) Receptor, Non-selective Binding (AID 2283245)
Method in brief: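 Bovine hippocampal membranes incubated 1 hour with radioligand and test chemical. Bound ligand measured by filter-based scintillation counting. Single-concentration screen at 25 uM in duplicate, then concentration-response up to 50 uM.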

Sequence of human Adenosine A1 Receptor (AdoRA1), ADORA1 (gene 134) (P30542 whole entry, looked up): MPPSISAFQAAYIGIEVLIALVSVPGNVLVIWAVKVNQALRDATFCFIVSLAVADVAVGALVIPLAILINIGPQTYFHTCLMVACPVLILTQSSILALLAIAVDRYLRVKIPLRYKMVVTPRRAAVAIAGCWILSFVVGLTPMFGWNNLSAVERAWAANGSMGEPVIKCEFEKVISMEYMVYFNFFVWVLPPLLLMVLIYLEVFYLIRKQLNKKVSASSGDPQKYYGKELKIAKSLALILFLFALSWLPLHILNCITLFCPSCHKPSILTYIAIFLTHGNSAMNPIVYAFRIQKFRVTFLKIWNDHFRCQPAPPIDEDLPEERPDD
Sequence of rat Constitutive Nitric Oxide Synthase (CNOS), Nos1 (gene 24598) (P29476 whole entry, looked up): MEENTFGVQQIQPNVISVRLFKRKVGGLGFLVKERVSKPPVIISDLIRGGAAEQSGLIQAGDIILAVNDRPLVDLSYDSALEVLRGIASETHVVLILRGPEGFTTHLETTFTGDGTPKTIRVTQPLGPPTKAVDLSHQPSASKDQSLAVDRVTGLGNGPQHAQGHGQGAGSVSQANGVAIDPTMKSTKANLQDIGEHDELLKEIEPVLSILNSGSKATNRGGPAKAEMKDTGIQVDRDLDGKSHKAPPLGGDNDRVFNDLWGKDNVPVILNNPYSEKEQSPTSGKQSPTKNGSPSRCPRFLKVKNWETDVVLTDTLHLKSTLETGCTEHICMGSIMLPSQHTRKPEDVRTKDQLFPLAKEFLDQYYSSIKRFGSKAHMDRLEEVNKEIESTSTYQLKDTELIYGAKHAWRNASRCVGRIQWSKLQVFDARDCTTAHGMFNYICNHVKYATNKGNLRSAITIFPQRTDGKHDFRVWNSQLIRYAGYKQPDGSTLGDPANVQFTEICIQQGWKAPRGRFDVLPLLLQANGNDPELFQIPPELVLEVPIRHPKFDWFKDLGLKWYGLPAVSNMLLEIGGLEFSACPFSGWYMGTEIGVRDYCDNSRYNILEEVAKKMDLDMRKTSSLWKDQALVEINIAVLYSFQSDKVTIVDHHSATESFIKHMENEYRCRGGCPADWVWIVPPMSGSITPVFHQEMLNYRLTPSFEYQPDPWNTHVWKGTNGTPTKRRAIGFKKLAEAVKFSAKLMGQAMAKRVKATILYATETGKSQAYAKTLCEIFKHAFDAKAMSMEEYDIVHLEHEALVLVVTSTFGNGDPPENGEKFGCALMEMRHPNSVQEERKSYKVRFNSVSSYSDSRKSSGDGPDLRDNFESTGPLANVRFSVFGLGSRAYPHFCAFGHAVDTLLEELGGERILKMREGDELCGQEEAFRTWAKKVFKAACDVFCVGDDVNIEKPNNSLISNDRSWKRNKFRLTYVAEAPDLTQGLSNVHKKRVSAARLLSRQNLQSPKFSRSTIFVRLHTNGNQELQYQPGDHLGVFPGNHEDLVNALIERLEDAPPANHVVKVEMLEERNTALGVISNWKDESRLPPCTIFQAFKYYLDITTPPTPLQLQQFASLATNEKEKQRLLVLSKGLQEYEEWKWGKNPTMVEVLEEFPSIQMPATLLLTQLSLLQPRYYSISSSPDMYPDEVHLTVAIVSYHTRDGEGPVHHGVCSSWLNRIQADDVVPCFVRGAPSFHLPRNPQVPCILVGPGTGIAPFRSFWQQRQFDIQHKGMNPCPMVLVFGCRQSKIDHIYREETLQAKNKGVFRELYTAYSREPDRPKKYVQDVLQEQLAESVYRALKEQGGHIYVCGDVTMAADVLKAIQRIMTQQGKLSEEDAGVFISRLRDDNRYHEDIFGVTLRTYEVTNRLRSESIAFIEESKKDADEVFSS
Sequence of human Serotonin, 5-Hydroxytryptamine Receptor 5A (5HT5A), HTR5A (gene 3361) (P47898 whole entry, looked up): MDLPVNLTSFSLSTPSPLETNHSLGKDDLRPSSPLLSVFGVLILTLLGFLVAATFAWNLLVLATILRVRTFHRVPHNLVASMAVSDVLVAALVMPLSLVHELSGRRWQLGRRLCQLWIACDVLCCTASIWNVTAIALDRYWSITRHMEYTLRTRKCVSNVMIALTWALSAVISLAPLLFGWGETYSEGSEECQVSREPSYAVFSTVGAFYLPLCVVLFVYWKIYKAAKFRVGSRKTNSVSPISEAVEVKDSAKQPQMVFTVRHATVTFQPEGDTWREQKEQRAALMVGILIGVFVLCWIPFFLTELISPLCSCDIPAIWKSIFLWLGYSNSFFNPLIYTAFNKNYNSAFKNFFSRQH
Sequence of human Serotonin, 5-Hydroxytryptamine Receptor 7 (5HT7), HTR7 (gene 3363) (P34969 whole entry, looked up): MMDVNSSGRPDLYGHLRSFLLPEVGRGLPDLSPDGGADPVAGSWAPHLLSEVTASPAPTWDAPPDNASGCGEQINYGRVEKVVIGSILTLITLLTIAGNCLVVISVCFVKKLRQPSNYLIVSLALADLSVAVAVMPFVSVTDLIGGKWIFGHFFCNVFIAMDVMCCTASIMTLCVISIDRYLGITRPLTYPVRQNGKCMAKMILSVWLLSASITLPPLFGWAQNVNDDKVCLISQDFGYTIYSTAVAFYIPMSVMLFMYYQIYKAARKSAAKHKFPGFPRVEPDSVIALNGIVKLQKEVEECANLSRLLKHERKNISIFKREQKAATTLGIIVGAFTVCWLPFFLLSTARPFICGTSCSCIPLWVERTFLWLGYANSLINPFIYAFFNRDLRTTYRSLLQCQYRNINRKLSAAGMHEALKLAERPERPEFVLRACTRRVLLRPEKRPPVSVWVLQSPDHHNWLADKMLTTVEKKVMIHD
Sequence of sheep Cyclooxygenase-1 (Cox1), PTGS1 (gene 443551) (P05979 whole entry, looked up): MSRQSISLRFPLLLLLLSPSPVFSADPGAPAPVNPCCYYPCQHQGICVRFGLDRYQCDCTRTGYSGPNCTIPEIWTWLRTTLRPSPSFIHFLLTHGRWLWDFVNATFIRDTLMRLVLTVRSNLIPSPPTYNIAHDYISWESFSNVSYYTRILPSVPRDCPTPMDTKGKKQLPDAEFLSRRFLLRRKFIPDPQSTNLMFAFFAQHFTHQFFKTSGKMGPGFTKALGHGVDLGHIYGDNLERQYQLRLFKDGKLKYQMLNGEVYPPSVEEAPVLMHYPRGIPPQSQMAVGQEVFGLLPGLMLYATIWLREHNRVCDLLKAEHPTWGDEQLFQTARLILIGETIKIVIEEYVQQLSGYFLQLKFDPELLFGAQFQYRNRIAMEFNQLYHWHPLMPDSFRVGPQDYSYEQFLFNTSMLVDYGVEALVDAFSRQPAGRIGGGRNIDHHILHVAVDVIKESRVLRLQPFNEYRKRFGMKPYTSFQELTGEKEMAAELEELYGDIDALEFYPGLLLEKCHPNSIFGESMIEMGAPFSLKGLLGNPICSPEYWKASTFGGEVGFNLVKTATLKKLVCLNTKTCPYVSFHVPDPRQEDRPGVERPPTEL
Sequence of guinea pig Leukotriene D4 Receptor (LTD4), CYSLTR1 (gene 100135514) (Q2NNR5 whole entry, looked up): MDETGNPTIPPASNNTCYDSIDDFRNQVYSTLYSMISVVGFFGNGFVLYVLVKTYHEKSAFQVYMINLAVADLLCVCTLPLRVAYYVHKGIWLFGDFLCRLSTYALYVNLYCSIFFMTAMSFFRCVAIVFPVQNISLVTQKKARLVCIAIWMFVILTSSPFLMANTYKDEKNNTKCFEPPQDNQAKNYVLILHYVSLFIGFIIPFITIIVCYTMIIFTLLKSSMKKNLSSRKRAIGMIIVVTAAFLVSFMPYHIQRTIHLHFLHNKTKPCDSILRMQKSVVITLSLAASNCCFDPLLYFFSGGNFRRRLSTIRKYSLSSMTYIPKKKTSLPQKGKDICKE
Sequence of rat Acetylcholinesterase (AChE), Ache (gene 83817) (P37136 whole entry, looked up): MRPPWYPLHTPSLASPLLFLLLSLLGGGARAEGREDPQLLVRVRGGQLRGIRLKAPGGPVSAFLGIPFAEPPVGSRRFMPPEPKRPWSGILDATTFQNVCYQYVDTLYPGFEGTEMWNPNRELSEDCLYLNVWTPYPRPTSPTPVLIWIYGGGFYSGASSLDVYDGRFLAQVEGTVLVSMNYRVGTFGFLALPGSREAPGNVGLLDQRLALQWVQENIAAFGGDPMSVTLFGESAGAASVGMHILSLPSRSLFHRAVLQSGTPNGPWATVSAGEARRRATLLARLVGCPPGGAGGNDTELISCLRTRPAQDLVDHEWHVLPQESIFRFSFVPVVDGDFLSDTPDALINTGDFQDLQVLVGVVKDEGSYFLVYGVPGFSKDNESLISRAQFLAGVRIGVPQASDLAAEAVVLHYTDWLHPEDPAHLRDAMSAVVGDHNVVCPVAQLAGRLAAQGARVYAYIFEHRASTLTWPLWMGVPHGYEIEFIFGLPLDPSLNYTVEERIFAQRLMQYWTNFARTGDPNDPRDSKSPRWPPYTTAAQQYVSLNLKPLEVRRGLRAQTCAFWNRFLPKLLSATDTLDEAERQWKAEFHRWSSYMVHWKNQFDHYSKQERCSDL
Sequence of rat Monoamine Oxidase, MAO-B, Central (MAOBC), Maob (gene 25750) (P19643 whole entry, looked up): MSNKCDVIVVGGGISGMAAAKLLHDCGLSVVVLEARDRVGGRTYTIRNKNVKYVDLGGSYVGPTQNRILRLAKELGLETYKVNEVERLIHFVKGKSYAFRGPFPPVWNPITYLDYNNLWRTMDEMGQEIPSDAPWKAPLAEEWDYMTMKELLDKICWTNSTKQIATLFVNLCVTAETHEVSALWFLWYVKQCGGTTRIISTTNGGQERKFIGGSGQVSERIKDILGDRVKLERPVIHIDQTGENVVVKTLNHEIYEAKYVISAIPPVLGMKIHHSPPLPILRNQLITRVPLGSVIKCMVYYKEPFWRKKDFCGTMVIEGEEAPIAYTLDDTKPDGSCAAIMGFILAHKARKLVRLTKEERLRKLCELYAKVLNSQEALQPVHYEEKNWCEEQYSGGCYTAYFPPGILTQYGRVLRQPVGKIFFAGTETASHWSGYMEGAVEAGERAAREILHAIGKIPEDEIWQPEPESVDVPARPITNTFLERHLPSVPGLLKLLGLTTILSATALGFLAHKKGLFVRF
Sequence of rat Monoamine Oxidase, MAO-B, Peripheral (MAOBP), Maob (gene 25750) (P19643 whole entry, looked up): as above

CC(C)(C)C(O)/C(=C\c1ccc(Cl)cc1Cl)n1cncn1 (configuration not stated)
outcome [1]: inactive
outcome [2]: inactive

COP(=S)(OC)Oc1ccc([N+](=O)[O-])cc1
outcome [3]: inactive
outcome [4]: inactive
AC50 [5]: 10.5 µM (active)

CCC(C)(NC(=O)c1cc(Cl)c(C)c(Cl)c1)C(=O)CCl (configuration not stated)
outcome [1]: inactive

CNC(=O)Oc1cccc(N=CN(C)C)c1
AC50 [3]: 12 µM (active)
outcome [6]: inactive
outcome [7]: inactive

COc1cc(OC)nc(NC(=O)NS(=O)(=O)c2cc(NC=O)ccc2C(=O)N(C)C)n1
outcome [8]: inactive

CCN(CC)C(=O)SCc1ccc(Cl)cc1
outcome [8]: inactive
outcome [1]: inactive

Oc1ccc(Cl)cc1Cc1ccccc1
AC50 [6]: 38.2 µM (active)
outcome [6]: inactive
AC50 [9]: 36.2 µM (active) and 38.3 µM (active)
AC50 [10]: 13.6 µM (active)
AC50 [7]: 17.3 µM (active) and 25.2 µM (active)
outcome [7]: inactive
AC50 [11]: 6.93 µM (active)
outcome [11]: inactive
AC50 [1]: 25.2 µM (active) [middle of 6 runs]
AC50 [12]: 16.1 µM (active) [middle of 6 runs]
AC50 [13]: 20.8 µM (active) [middle of 5 runs]

COP(=O)(OC)OC=C(Cl)Cl
AC50 [3]: 6.37 µM (active)
outcome [9]: inactive

CC(C)N(C(=O)COc1nnc(C(F)(F)F)s1)c1ccc(F)cc1
AC50 [3]: 14.2 µM (active)

O=C(O)C(F)(F)C(F)(F)C(F)(F)C(F)(F)C(F)(F)C(F)(F)C(F)(F)F
outcome [9]: inactive
AC50 [5]: 18.5 µM (active)
outcome [11]: inactive
outcome [14]: inactive
outcome [1]: inactive

Cc1[nH]c(=O)n(C(C)(C)C)c(=O)c1Cl
outcome [8]: inactive

CC[C@H](C)[C@H]1O[C@]2(C=C[C@@H]1C)C[C@@H]1C[C@@H](C/C=C(\C)[C@@H](O[C@H]3C[C@H](OC)[C@@H](O[C@H]4C[C@H](OC)[C@@H](O)[C@H](C)O4)[C@H](C)O3)[C@@H](C)/C=C/C=C3\CO[C@@H]4[C@H](O)C(C)=C[C@@H](C(=O)O1)[C@]34O)O2 (tested in a mixture with another compound)
outcome [15]: inactive
outcome [16]: inactive
AC50 [11]: 25 µM (active)
AC50 [1]: 3.1 µM (active)
AC50 [13]: 6.77 µM (active)

[2H]C1([2H])[n+]2ccccc2-c2cccc[n+]2C1([2H])[2H]
outcome [8]: inactive
outcome [14]: inactive

COC(=O)c1ccccc1S(=O)(=O)NC(=O)N(C)c1nc(C)nc(OC)n1
outcome [4]: inactive

CCCN(CCC)c1c([N+](=O)[O-])cc(C(F)(F)F)cc1[N+](=O)[O-]
AC50 [9]: 12.8 µM (active)
AC50 [1]: 6.21 µM (active)
